The values below come from PubChem BioAssay AID1445 (SRMLSC, 2008).

Among all 220,000 compounds or so, about 910 (0.41%) were called active. Only a selection was taken, and actives are over-represented in it overall. Measured potencies and affinities stand elsewhere. Values without a mark were called inactive.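 How the source made its calls: active means primary inhibition above the hit cutoff, then over 50% inhibition at one or more dose response concentrations (cut at about 23% in these data, passing the limit was not always enough); inconclusive means conflicting primary data, or primary hits not chosen for dose response; inactive means low primary inhibition, or under 50% at every dose.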

As usually defined, the inhibition is the relative decrease from the control value, in per cent.

Aminopeptidase N (Plasmodium falciparum (isolate 3D7)), sequence (O96935 whole entry, looked up): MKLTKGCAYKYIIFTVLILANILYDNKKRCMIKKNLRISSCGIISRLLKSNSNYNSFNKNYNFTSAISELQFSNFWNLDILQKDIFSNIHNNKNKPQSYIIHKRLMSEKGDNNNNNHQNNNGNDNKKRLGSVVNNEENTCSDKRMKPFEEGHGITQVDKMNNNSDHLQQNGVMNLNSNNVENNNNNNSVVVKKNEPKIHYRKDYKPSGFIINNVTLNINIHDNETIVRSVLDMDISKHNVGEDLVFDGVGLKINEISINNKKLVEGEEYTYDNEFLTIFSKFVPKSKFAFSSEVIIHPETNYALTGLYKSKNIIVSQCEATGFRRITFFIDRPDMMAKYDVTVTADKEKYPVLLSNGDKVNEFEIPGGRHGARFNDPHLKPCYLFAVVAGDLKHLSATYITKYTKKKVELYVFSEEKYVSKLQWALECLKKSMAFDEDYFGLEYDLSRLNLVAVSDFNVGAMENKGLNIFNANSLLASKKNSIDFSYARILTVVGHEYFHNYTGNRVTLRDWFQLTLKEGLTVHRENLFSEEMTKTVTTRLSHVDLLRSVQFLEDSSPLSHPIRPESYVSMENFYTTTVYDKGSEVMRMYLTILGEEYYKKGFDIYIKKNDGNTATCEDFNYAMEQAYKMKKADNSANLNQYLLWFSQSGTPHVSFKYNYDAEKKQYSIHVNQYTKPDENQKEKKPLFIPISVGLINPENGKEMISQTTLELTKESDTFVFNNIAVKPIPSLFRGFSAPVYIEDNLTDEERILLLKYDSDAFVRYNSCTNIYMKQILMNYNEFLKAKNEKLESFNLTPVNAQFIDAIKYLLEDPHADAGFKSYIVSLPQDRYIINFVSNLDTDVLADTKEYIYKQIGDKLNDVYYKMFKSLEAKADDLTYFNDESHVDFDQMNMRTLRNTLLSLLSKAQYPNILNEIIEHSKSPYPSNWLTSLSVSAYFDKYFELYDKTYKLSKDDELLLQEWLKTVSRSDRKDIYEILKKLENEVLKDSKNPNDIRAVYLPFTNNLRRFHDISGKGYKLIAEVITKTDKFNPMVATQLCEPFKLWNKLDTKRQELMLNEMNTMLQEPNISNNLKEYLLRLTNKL

This test concerns the target Aminopeptidase N (Plasmodium falciparum (isolate 3D7)) (UniProt O96935). Nature of the test: malaria alanyl aminopeptidase activity blockers – biochemical, fluorogenic H-Leu-NHMec substrate, 1536-well (AID 1445).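 Further: plate controls were DMSO full reaction for no effect and no enzyme background for full effect.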 To be noted: recombinant M1AAP, H-Leu-NHMec fluorogenic kinetic assay; at 30 µM, stronger effect = higher value unless noted.
For the molecule `COc1cccc(/C=N/NC(=O)CN2CC(c3ccccc3)CC2=O)c1O` (stereo not drawn), the inhibition was 5.93%.

For the molecule `O=C(N/N=C/c1cccnc1)c1ccccc1OCc1ccc(Cl)cc1`, the inhibition is -4.49%. `O=[N+]([O-])c1cc(C(F)(F)F)ccc1N/N=C/c1cc2ccccc2nc1Cl`: the inhibition is -1.36%. The figure for `Cc1oc(C(=O)O)cc1COc1ccc2c3c(c(=O)oc2c1)CCC3` is 5.26%; for `Cc1ccc(NC(=O)C(=O)NN)cc1` it is 3.55%. The figure for `COc1ccccc1N=Cc1nc(-c2ccccc2)oc1OC(C)=O` is 19.1%; for `Cc1ccc(S(=O)(=O)N2CCCC2C(=O)Nc2ccc(O)cc2)cc1` (stereo not drawn) it is 7.62%. The figure for `COc1cccc(C2c3[nH]c4ccccc4c3CCN2Cc2cccn2-c2ncccn2)c1` (stereo not drawn) is 1.34%; for `CCCC1=[N+](CC(=O)c2ccccc2)CCn2c(C)ccc21` it is 8.08%; for `O=C(COC(=O)c1ccc(NS(=O)(=O)c2cccs2)cc1O)Nc1nc2ccccc2s1` it is 8.12%.

Consider `COc1ccc(C(=O)N2CCCC(CCC(=O)NCc3ccc(F)c(F)c3)C2)cc1F` (stereo not drawn), for which the inhibition is 3.11%. As for `CCCc1c(O)nc(SCCN(CC)CC)n(C(=O)c2ccccc2)c1=O`, the inhibition is 6.49%.

Consider `O=C(NN1C(=O)c2cc(Br)ccc2NC1c1cc(Br)cc(Br)c1O)c1ccncc1` (stereo not drawn), for which the inhibition was 15.9%.

In the case of `O=C(NNc1c(Cl)cc(Cl)cc1Cl)c1cccc([N+](=O)[O-])c1`, the inhibition was 0.41%. Take `O=C(C(=O)N1CCCc2ccccc21)c1cn(CC(=O)N2CCOCC2)c2ccccc12`: the inhibition is 1.02%.

As for `CCOc1ccc(N(CC(=O)Nc2ccccc2C(=O)NCc2ccco2)S(C)(=O)=O)cc1`, the inhibition was 23.4% (active). `O=C1CC(N(Cc2ccc3c(c2)OCO3)C(=O)Nc2ccc(F)cc2)C(=O)N1c1ccccc1` (stereo not drawn): the inhibition is 20.8%. For the molecule `Cc1ccc(Nc2cc(-n3nc(C)cc3C)ncn2)cc1`, the inhibition was 26.7% (active).

As for `COc1cccc(OC)c1OCCCOc1ccc(C)cc1Br`, the inhibition is 3.98%.

In the case of `Cc1cn(-c2ccccc2)c(C)c1/C=N\Nc1nc(N2CCOCC2)nc(N2CCOCC2)n1`, the inhibition was 4.34%. In the case of `CCOC(=O)c1c(NC(=O)c2ccc(-n3cnnn3)cc2)sc2c1CCCC2` it was 3.69%. For the molecule `Cc1nc(S/C(=C/c2ccc(-c3ccc(Cl)cc3)o2)C(=O)O)n[nH]1`, the inhibition was -6.28%.

With `CCOC(=O)CCCCC(=O)c1[nH]c(=O)[nH]c1CSc1nc(-c2ccccc2)c(C#N)c(=O)[nH]1`, the inhibition is 23.6% (active).

For `CCOC(=O)C1=C(O)C(=O)N(c2ccc(S(N)(=O)=O)cc2)C1c1ccc(Br)cc1` (stereo not drawn), the inhibition is 0.8%.

For `Cc1c(C(=O)NCC(C)C)sc2nc(-c3ccc(F)cc3)cn12`, the inhibition is -1.14%. The figure for `COc1ccccc1N1CCN(C(c2ccc(N(C)C)cc2)c2nnnn2CCc2ccccc2)CC1` (stereo not drawn) is -7.04%; for `O=C(CCC1N=C2c3ccccc3N=C(SCc3ccc(Cl)cc3)N2C1=O)NCc1ccco1` (stereo not drawn) it is 11.4%.

For the molecule `CCCCN(CC)Cc1c(O)ccc2c(-c3ccccc3)cc(=O)oc12`, the inhibition is 4.82%. The figure for `Cc1sc(NC(=O)CSc2nnc(-c3ccccc3)o2)c(C#N)c1C` is 25% (active); for `O=C(CC(C(=O)O)c1ccccc1)c1cccs1` (stereo not drawn) it is 3.01%; for `S=C(c1ccc(Br)cc1)N1CCN(Cc2ccccc2)CC1` it is 12.5%. The figure for `CC(C)CSC1=NSC2=NC(=O)/C(=C\c3coc4ccccc4c3=O)C(=N)N12` is 19.5%.

On to `O=C(Cn1nnc2ccccc2c1=O)NCC1CCC(C(=O)O)CC1` (stereo not drawn), for which the inhibition is 0.69%.

`COc1ccc(CC(NC(C)=O)C(=O)NC2CCN(c3c(Cc4ccccc4)c(C)nc4ncnn34)CC2)c(OC)c1` (stereo not drawn): the inhibition is -2.17%. As for `Cc1cc(NS(=O)(=O)c2ccc(Nc3nc(-c4sc(C)nc4C)cs3)cc2)no1`, the inhibition is 23.9% (active). In the case of `O=C(Nc1ccccc1)/C(=C/c1cccnc1)NC(=O)c1ccco1` it was -3.98%; in that of `CC1(C)CC(=O)C2=C(C1)c1c(ccc3ccccc13)NC2c1ccco1` (stereo not drawn), 0.07%; in that of `CNNC(=O)C(=O)NNS(=O)(=O)c1ccccc1`, 4.63%. In the case of `O=C(O)CCC(=O)OC1CC2CCC1C2` (stereo not drawn) it was -3.14%; in that of `O=C(CCCCn1c(=O)[nH]c2ccccc2c1=O)NCCc1c[nH]c2ccccc12`, 3.37%. The figure for `C/C(=N\NC(=O)CCc1ccccc1)C1C(=O)c2ccccc2C1=O` is 0.57%. For the molecule `O=C(Nc1ccc(O)cc1C(=O)O)c1ccc2c(c1)C(=O)N(Cc1ccco1)C2=O`, the inhibition is 15.1%. In the case of `CCOC(=O)C1=C(O)/C(=C/c2cc(OC)c(OC)c(OC)c2)SC1=Nc1ccc(OC)cc1` it was 0.13%; in that of `COc1ccc(OCCSc2nc3ccccc3c(=O)[nH]2)cc1`, 2.2%; in that of `O=C(CNC(=O)c1ccccc1Br)N/N=C/c1ccc(O)cc1`, -0.27%. The figure for `CCn1c(CCNC(=O)c2cccs2)nnc1SCC(=O)Nc1ccc(Cl)cc1` is 2.16%. In the case of `COc1ccc(NC(=S)NC(=O)/C=C/c2cccs2)cc1` it was 10.7%; in that of `O=C(NC1CCCCC1)C(c1ccncc1)N(C(=O)Cn1nnc(-c2cccs2)n1)C1CCCC1` (stereo not drawn), 0.4%. On to `COc1cc(C(=S)N2CCOCC2)cc(OC)c1OC(=O)Cc1ccc(F)cc1`, for which the inhibition was 7.01%. In the case of `COc1cccc(N2CC(C)Cn3c2nc2c3c(=O)n(CCN3CCOCC3)c(=O)n2C)c1` (stereo not drawn) it was 2.83%; in that of `CCN1C(=O)C2(C(C#N)=C(N)Oc3n[nH]c(-c4ccc(Cl)cc4)c32)c2ccccc21` (stereo not drawn), -0.38%; in that of `O=C(COc1ccccc1/C=C1/NC(=O)NC1=O)Nc1ccccc1`, 16.8%. In the case of `Cc1cc(C)n2nc(N)c(N=Nc3ccc4c(c3)OCO4)c2n1` it was -0.91%; in that of `CC1(C)CC(=O)C2=C(C1)Nc1cc(C(=O)c3ccccc3)ccc1NC2c1ccccn1` (stereo not drawn), 18.1%.

Consider `C/C(=N\NC(=O)CCn1nnc2ccccc21)c1cccs1`, for which the inhibition was 0%.

In the case of `Cc1ccccc1C(=O)NC1CCN(CC(=O)Nc2ccc3c(c2)OCO3)CC1`, the inhibition was 10.9%. The figure for `COc1cc(/C=N\NC(=O)c2sc(N)nc2C)cc(OC)c1OC` is 8.26%; for `CCCCc1nc(NCc2ccccc2)c(C#N)c2c1COC(C)(C)C2` it is -3.84%; for `CC(NCC1(N2CCOCC2)CCCCC1)C(=O)Nc1ccc(Cl)cc1Cl` (stereo not drawn) it is -2.83%. For `O=C(Nc1cccc(S(=O)(=O)N2CCCCC2)c1)c1ccccc1NS(=O)(=O)c1ccc(F)cc1`, the inhibition is 11.5%. In the case of `COc1ccccc1N1CCN(C(=O)CSc2ccccc2)CC1` it was -1.68%.

Take `CCOC(=O)C1=C(O)/C(=C/c2ccc(-c3ccccc3C(=O)O)o2)SC1=Nc1ccc(OC)cc1`: the inhibition is 26.2% (active). In the case of `N#Cc1cc2c(nc1SCc1ccccc1)CCCCC2` it was 5.06%.
